Measured values taken from article PMC7862700, “An all-to-all approach to the identification of sequence-specific readers for epigenetic DNA modifications on cytosine”.

Tests used:
Assay in all cases: DAPPL (digital affinity profiling via proximity ligation, sequencing); 10 mM Tris-HCl pH 7.5, 50 mM NaCl, 1 mM DTT, 4% glycerol, room temperature, 30 min; GST-TFs on glutathione beads, 16-mer random dsDNA library, 0.1% formaldehyde crosslink after washing; high values mean tight binding
Conditions in all cases: protein: recombinant; tags: N-terminal GST; dsDNA, one strand shown
[1] = biological target: T1, FLI1 (Homo sapiens, UniProt Q01543 1-452)
T1 sequence: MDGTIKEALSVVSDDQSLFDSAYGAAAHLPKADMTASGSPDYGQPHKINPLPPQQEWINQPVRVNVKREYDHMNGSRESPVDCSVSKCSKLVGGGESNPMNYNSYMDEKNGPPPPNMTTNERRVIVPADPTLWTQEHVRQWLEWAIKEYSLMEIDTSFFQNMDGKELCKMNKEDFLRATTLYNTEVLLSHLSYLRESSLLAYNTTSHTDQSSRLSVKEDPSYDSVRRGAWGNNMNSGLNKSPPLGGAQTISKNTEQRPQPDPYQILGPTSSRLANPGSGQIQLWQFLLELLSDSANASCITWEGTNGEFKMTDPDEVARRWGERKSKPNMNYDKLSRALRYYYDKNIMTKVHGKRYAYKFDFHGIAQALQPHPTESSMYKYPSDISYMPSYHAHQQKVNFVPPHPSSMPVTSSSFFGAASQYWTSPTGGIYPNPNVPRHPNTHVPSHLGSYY
Outline: (§1)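 A tag-only sample was pooled with DNA-barcoded human transcription factors that had been expressed in yeast as GST fusions and captured on glutathione beads. The pools were incubated for 30 min at room temperature with 200 nmole of a random double-stranded 16-mer DNA library in Tris/NaCl/DTT/glycerol buffer, then washed, crosslinked with 0.1% formaldehyde, proximity-ligated (BsaI/T4 ligase, 1 h, 37 °C), PCR-amplified and sequenced on an Illumina NextSeq500. Binding signal is each hexamer's read frequency for a factor divided by its frequency for the tag-only sample.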

[2] = biological target: T2, ELK1 (Homo sapiens, UniProt P19419 1-428)
T2 sequence: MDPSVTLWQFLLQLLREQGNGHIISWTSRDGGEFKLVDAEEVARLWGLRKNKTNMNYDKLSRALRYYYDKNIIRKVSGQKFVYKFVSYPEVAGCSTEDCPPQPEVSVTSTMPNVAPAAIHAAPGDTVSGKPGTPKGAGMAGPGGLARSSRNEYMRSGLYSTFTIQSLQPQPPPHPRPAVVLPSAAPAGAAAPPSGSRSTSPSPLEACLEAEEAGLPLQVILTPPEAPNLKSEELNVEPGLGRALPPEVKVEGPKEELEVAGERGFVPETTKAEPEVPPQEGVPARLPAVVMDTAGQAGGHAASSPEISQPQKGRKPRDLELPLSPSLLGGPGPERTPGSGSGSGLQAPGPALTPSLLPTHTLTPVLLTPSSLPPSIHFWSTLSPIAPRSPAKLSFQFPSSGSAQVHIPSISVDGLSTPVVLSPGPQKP
Outline: as §1

[3] = biological target: T3, GABPA (Homo sapiens, UniProt Q06546 1-454)
T3 sequence: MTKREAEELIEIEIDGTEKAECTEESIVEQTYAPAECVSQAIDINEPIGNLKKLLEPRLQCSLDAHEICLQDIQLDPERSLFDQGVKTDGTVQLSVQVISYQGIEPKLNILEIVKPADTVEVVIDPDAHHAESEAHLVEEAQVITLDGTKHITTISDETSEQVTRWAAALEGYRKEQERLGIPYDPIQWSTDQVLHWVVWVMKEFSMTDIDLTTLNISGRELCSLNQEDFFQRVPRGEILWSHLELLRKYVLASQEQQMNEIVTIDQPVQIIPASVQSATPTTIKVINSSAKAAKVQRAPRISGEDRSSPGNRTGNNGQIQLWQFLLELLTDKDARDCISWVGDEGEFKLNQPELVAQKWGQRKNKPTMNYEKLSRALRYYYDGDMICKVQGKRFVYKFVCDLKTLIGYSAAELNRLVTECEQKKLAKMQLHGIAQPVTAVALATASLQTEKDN
Outline: as §1

[4] = biological target: T4, ERG (Homo sapiens, UniProt P11308 1-479)
T4 sequence: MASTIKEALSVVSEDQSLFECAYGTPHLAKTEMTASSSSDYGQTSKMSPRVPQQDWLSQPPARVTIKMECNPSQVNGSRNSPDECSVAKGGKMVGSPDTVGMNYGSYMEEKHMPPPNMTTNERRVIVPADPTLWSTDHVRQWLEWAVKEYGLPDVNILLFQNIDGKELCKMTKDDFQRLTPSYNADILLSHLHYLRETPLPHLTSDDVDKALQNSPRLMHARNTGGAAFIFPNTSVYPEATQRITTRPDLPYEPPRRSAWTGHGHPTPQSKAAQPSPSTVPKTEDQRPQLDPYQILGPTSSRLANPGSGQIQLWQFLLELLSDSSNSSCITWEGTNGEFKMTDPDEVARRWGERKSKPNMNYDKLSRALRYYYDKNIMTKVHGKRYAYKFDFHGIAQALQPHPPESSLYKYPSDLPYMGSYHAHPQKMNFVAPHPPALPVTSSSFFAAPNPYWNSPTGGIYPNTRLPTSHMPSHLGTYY
Outline: as §1

[5] = biological target: ELF1 (Homo sapiens, UniProt P32519 1-619)
ELF1, sequence (P32519 whole entry): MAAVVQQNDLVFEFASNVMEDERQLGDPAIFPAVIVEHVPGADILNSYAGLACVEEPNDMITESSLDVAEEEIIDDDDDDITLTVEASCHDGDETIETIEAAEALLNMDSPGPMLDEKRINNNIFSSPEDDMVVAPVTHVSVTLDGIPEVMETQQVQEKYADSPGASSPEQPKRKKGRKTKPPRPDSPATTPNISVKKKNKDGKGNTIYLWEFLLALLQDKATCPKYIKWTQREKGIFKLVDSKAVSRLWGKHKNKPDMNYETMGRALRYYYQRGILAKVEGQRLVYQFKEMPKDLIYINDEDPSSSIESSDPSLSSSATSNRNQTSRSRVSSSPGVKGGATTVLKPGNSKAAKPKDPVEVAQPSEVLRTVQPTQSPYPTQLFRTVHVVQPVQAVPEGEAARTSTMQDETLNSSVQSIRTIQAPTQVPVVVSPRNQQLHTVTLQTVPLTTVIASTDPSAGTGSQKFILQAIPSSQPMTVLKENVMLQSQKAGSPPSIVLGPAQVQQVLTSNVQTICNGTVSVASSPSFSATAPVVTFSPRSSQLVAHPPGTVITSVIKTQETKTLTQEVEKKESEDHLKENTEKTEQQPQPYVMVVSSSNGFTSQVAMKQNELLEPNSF
Outline: as §1

[6] = biological target: T5, EHF (Homo sapiens, UniProt Q9NZC4 1-300)
T5 sequence: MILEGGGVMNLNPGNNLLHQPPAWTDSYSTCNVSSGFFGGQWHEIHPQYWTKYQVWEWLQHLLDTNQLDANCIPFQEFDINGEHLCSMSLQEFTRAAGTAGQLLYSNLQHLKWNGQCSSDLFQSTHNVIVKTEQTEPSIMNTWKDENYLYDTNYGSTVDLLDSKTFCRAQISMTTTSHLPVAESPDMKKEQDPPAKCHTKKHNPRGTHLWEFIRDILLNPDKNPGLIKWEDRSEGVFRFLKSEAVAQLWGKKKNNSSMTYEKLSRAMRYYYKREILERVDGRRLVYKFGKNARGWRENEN
Outline: as §1

[7] = biological target: SPI1 (Homo sapiens, UniProt P17947 1-270)
Outline: as §1

[8] = biological target: SPIB (Homo sapiens, UniProt Q01892 1-262)
SPIB, sequence (Q01892 whole entry): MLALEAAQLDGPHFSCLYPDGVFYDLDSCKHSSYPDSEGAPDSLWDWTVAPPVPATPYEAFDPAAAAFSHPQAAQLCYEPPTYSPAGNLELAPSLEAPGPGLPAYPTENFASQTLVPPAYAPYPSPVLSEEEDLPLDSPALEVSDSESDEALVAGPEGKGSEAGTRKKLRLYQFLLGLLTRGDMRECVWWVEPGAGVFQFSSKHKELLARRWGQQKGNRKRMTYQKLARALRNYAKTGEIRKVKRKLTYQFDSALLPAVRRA
Outline: as §1

[9] = biological target: T6, ELK3 (Homo sapiens, UniProt P41970 1-407)
T6 sequence: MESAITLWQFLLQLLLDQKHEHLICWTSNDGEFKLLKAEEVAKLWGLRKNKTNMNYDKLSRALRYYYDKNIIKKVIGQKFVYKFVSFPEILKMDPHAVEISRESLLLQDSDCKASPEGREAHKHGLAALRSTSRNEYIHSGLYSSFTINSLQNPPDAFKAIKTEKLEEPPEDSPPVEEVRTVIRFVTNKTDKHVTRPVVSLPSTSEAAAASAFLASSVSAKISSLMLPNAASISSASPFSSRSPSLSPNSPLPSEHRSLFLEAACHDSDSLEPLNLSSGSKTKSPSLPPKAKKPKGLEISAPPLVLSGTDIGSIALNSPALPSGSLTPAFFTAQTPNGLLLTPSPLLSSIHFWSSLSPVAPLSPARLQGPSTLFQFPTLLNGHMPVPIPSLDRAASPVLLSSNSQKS
Outline: as §1

| Sequence | binding signal [1] | binding signal [2] | binding signal [3] | binding signal [4] | binding signal [5] | binding signal [6] | binding signal [7] | binding signal [8] | binding signal [9] |
| --- | --- | --- | --- | --- | --- | --- | --- | --- | --- |
| TTACGA | 1.21 fold enrichment (6-mer frequency, TF over GST control) | 1.14 fold enrichment (6-mer frequency, TF over GST control) | 1.18 fold enrichment (6-mer frequency, TF over GST control) | 1.06 fold enrichment (6-mer frequency, TF over GST control) | 1.14 fold enrichment (6-mer frequency, TF over GST control) | 1.07 fold enrichment (6-mer frequency, TF over GST control) | 1.09 fold enrichment (6-mer frequency, TF over GST control) | 1.07 fold enrichment (6-mer frequency, TF over GST control) | 1.09 fold enrichment (6-mer frequency, TF over GST control) |
| AAGTCA | 1.18 fold enrichment (6-mer frequency, TF over GST control) | 1.24 fold enrichment (6-mer frequency, TF over GST control) | 1.15 fold enrichment (6-mer frequency, TF over GST control) | 1.26 fold enrichment (6-mer frequency, TF over GST control) | 1.17 fold enrichment (6-mer frequency, TF over GST control) | 1.15 fold enrichment (6-mer frequency, TF over GST control) | 1.3 fold enrichment (6-mer frequency, TF over GST control) | 1.11 fold enrichment (6-mer frequency, TF over GST control) | 1.28 fold enrichment (6-mer frequency, TF over GST control) |
| TGACAT | 1.27 fold enrichment (6-mer frequency, TF over GST control) | 1.27 fold enrichment (6-mer frequency, TF over GST control) | 1.31 fold enrichment (6-mer frequency, TF over GST control) | 1.19 fold enrichment (6-mer frequency, TF over GST control) | 1.28 fold enrichment (6-mer frequency, TF over GST control) | 1.36 fold enrichment (6-mer frequency, TF over GST control) | 1.21 fold enrichment (6-mer frequency, TF over GST control) | 1.19 fold enrichment (6-mer frequency, TF over GST control) | 1.15 fold enrichment (6-mer frequency, TF over GST control) |
| CTCAGA | 1.07 fold enrichment (6-mer frequency, TF over GST control) | 1.12 fold enrichment (6-mer frequency, TF over GST control) | 1.13 fold enrichment (6-mer frequency, TF over GST control) | 1.1 fold enrichment (6-mer frequency, TF over GST control) | 1.14 fold enrichment (6-mer frequency, TF over GST control) | 1.1 fold enrichment (6-mer frequency, TF over GST control) | 1.04 fold enrichment (6-mer frequency, TF over GST control) | 1.01 fold enrichment (6-mer frequency, TF over GST control) | 1.02 fold enrichment (6-mer frequency, TF over GST control) |
| AAGTTT | 1.42 fold enrichment (6-mer frequency, TF over GST control) | 1.48 fold enrichment (6-mer frequency, TF over GST control) | 1.42 fold enrichment (6-mer frequency, TF over GST control) | 1.36 fold enrichment (6-mer frequency, TF over GST control) | 1.37 fold enrichment (6-mer frequency, TF over GST control) | 1.5 fold enrichment (6-mer frequency, TF over GST control) | 1.45 fold enrichment (6-mer frequency, TF over GST control) | 1.6 fold enrichment (6-mer frequency, TF over GST control) | 1.44 fold enrichment (6-mer frequency, TF over GST control) |
| CTGCCA | 1.18 fold enrichment (6-mer frequency, TF over GST control) | 1.17 fold enrichment (6-mer frequency, TF over GST control) | 1.24 fold enrichment (6-mer frequency, TF over GST control) | 1.23 fold enrichment (6-mer frequency, TF over GST control) | 1.23 fold enrichment (6-mer frequency, TF over GST control) | 1.18 fold enrichment (6-mer frequency, TF over GST control) | 1.24 fold enrichment (6-mer frequency, TF over GST control) | 1.28 fold enrichment (6-mer frequency, TF over GST control) | 1.08 fold enrichment (6-mer frequency, TF over GST control) |
| TCGCCG | 1.14 fold enrichment (6-mer frequency, TF over GST control) | 1.24 fold enrichment (6-mer frequency, TF over GST control) | 1.27 fold enrichment (6-mer frequency, TF over GST control) | 1.24 fold enrichment (6-mer frequency, TF over GST control) | 1.23 fold enrichment (6-mer frequency, TF over GST control) | 1.34 fold enrichment (6-mer frequency, TF over GST control) | 1.14 fold enrichment (6-mer frequency, TF over GST control) | 1.16 fold enrichment (6-mer frequency, TF over GST control) | 1.16 fold enrichment (6-mer frequency, TF over GST control) |
